Source: PubChem
Shown are actives, neighbours in structure and some others; about 10% of the full set was active somewhere.
G9a block = qHTS Assay for Inhibitors of Histone Lysine Methyltransferase G9a; Histone-lysine N-methyltransferase EHMT2 (Homo sapiens), Q96KQ7; G9a H3K9 monomethylation, AlphaScreen, 2 h; Potency, µM (doses to about 102 µM), usual class: inhibitors; actives 8.8% (n = 350,000); AID 504332, 2011; also: nearly all actives have a fitted effect of over 75% in size
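AlphaScreen detection with an anti-monomethyl H3K9 antibody quantified product after a 2 h room-temperature reaction containing 500 nM biotinylated H3K9 peptide, 20 µM SAM and 20 nM enzyme, which had been preincubated 15 min with compound.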
JMJD2A Tudor = qHTS Assay for Inhibitors of JMJD2A-Tudor Domain. AlphaScreen JMJD2A-Tudor / H3K4me3 peptide binding. actives 4.4% (n = 390,000). Potency, µM (titrated, usually from 114 µM), most hits filed as inhibitors. Lysine-specific demethylase 4A (Homo sapiens), O75164; also: nearly all actives have a fitted effect of over 50% in size
Target sequence (O75164 whole entry, looked up, the tested form may be a part): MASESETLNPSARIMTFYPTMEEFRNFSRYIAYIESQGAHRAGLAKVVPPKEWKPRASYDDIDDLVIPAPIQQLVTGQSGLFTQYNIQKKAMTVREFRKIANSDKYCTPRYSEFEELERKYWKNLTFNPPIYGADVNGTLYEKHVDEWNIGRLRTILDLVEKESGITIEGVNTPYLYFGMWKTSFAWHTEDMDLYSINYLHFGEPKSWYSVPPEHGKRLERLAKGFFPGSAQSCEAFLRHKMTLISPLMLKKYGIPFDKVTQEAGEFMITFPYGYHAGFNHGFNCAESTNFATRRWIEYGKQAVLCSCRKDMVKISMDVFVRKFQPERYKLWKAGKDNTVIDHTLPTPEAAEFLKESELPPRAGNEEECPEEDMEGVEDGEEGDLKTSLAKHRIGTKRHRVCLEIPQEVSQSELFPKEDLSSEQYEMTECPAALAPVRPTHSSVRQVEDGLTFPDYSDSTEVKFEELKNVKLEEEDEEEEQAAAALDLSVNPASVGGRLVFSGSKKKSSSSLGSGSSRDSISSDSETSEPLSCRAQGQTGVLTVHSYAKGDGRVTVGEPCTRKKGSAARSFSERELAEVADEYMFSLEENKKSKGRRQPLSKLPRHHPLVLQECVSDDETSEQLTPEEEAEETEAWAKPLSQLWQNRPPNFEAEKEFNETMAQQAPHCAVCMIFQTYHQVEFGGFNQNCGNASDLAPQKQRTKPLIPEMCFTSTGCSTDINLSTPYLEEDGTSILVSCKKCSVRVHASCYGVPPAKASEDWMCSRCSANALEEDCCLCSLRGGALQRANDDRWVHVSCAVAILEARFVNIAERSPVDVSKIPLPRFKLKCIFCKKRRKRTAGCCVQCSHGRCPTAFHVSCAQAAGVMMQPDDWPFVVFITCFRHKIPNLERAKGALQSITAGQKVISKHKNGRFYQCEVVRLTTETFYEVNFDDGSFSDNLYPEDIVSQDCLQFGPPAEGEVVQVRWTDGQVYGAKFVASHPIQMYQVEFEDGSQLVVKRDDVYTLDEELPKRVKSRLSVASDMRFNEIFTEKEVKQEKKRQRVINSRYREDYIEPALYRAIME
BAZ2B block = qHTS Assay for Inhibitors of BAZ2B. Bromodomain adjacent to zinc finger domain protein 2B (Homo sapiens), Q9UIF8. actives 4.4% (n = 360,000). AlphaScreen BAZ2B-H3K14Ac peptide displacement. AID 504333, 2011. Potency, µM (series often up to 114 µM), actives largely listed as inhibitors; also: nearly all actives have a fitted effect of over 60% in size
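Protein-peptide AlphaScreen: BAZ2B 50 nM, b-H3K14Ac 50 nM, 1x PBS pH 7.4 + 0.01% Tween-20. Preincubation 30 min RT; cpd 30 min RT (top 110 uM); beads 20 min RT, light-protected.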
GLS inh = qHTS for Inhibitors of Glutaminase (GLS); Glutaminase kidney isoform, mitochondrial (Homo sapiens), O94925; GLS enzymatic activity, qHTS titration; Potency, µM (highest dose often 45.5 µM), most hits filed as inhibitors; actives 0.21% (n = 410,000); AID 624170, 2012
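Compounds were pin-transferred onto hKGA, after which L-glutamine (1 mM solution) and a detection mix of glutamate oxidase, HRP and Amplex Red were added. Initial and 30 min RT fluorescence reads were collected.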
HP1b chromo inh = HTS for Inhibitors of HP1-beta Chromodomain Interactions with Methylated Histone Tails | Chromobox protein homolog 1 (Homo sapiens), P83916 | AlphaScreen HP1-beta / biotin-H3K9me3 peptide binding | Potency, µM (doses to about 114 µM), most hits filed as inhibitors | actives 0.56% (n = 390,000) | AID 540317, 2011; also: nearly all actives have a fitted effect of over 70% in size
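Compound inhibition of the preformed complex between 50 nM HP1-beta and 50 nM biotinylated H3K9me3 peptide was read by AlphaScreen. Buffer was PBS pH 7.4 with 0.01% Tween-20. Incubations ran 30 min at room temperature, with 10 ug/mL donor/acceptor beads.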
Numbers stand for hits; - = inactive; ? = inconclusive; . = not tested or not shown; [ ] = remark or other dose. Calls follow the shape of the dose curve; as a rule, active = well fitted curve in the direction sought with a large enough effect; inconclusive = small, poorly fitted or top-dose-only effect, or another doubt; inactive = no such curve, though single readings can be large; an effect the other way counts as inactive or inconclusive.

SMILES | G9a block | JMJD2A Tudor | BAZ2B block | GLS inh | HP1b chromo inh
NC(=O)C1CCCN(CC(O)COCc2ccc(Cl)cc2)C1 (configuration not stated) | - | 18µM | 50µM | - | -
Cc1ccc(OCC(=O)Nc2ccc(N(C)C)cc2)cc1 | 8.9µM | ? | - | - | ?
CCOC(=O)c1c(CN2CCN(C)CC2)n(C)c2cc(Br)c(OC)cc12 | - | - | - | - | -
Cc1ccc(S(=O)(=O)CCC(=O)Oc2ccc(-c3nnco3)cc2)cc1 | 20µM | - | - | - | -
O=C(c1ccc2c(c1)OCO2)N1CCCC(c2ccccc2)C1 (configuration not stated) | - | - | - | - | -
CCOC(=O)/C(C#N)=C1/CCCCCN1C | - | - | - | - | -
O=C(N/N=C/c1sc(=O)n(Cc2ccc(Br)cc2)c1Cl)c1ccco1 | -[0.0925 µM] | ? | 89µM | - | -
CCCCOC(=O)C1[C@H]2C(=O)N(Cc3cccs3)C[C@]23C=C[C@H]1O3 (some centres not stated) | - | - | 79µM | - | -
O=C(NCCN1CCOCC1)c1ccc(CS(=O)c2ccccc2Cl)o1 (configuration not stated) | - | - | - | - | -
O=C(CCN1CCCCC1)Nc1cccc(Cl)c1 | ? | -[11.4 µM] | - | - | -
Cn1c(Oc2ccc(Cl)cc2)c(C=O)c2ccccc21 | - | - | - | - | -
COc1cc(-c2nc(=S)[nH][nH]2)cc(OC)c1OC | 0.56µM | 3.5µM | 50µM | - | ?
Cn1cnc([N+](=O)[O-])c1Nc1ccc(O)cc1 | 25µM | - | - | - | -
COc1ccc(C(=O)N/N=C/c2cc3ccccc3[nH]c2=S)cc1 | 0.708µM | 3.16µM | ? | - | -
CCCCOc1ccc(C(=O)Nn2c(-c3cccs3)nc3ccccc3c2=O)cc1 | - | - | - | - | -
CC1CC(C)CN(CCC(=O)Nc2cccc(Cl)c2)C1 (configuration not stated) | -[2.33 µM] | - | - | - | -
COc1cccc(N2CC(C(=O)Nc3nnc(SCC(=O)NCc4ccco4)s3)CC2=O)c1 (configuration not stated) | . | ? | ? | - | -
CC(C)c1ccc(NC2CCCN(C(=O)c3cnsn3)C2)cc1 (configuration not stated) | 35µM | - | ? | - | -
COC(=O)c1nc(N)sc1-c1ccc(Cl)cc1 | 45µM | - | - | - | -
CCSCc1nnc(SCC(=O)Nc2cc(F)ccc2C)n1C | ? | - | - | - | -
CCOC(=O)C1=C(c2ccccc2)NC(=O)NC1c1cc(OC)c(O)c([N+](=O)[O-])c1 (configuration not stated) | -[0.501 µM] | - | - | - | -
Cc1ccc(S(=O)(=O)Cn2nnnc2C(CC(C)C)N2CCN(C(=O)c3ccco3)CC2)cc1 (configuration not stated) | ? | - | - | - | -
Nc1ccc(-c2nc3cc(N)ccc3o2)cc1 | . | - | - | - | -
O=C(COC(=O)/C=C/c1ccc2c(c1)OCO2)Nc1ccccc1 | - | - | - | - | -
O=C(O)C1=NN(c2cc(Cl)c(S(=O)(=O)O)cc2Cl)C(=O)C1 | . | 6.3µM | . | 1.1µM | -
SMILES | G9a block | JMJD2A Tudor | BAZ2B block | GLS inh | HP1b chromo inh
O=C(CCc1nc2ccccc2s1)Nc1cccnc1 | 39.8µM | - | ? | - | -
Cc1occc1-c1nnc(SCC(=O)c2ccc(Cl)cc2)n1CC1CCCO1 (configuration not stated) | -[0.501 µM] | - | ? | - | -
COC(=O)CSc1nc2ccc(N)cc2s1 | 18µM | - | - | - | -
O=C(Nc1ccc(Nc2ccccc2)cc1)Nc1ccccc1Cl | 7.9µM | ? | 20µM | - | ?
COc1ccc(NC(=O)c2ccc(-c3ccc(-c4noc(C)n4)cc3C)cc2)cc1N1CCN(C)CC1 | 25.1µM | 44.7µM | 35.5µM | - | ?
COc1cccc(C(C)NC(=O)c2c(F)cccc2Cl)c1 (configuration not stated) | - | - | - | - | -
Cc1cc(OCCN2CCC(Cc3ccccc3)CC2)ccc1[N+](=O)[O-] | 40µM | ? | ? | - | ?
O=C(/C=C/c1cccs1)N1CCN(c2ccc(O)cc2)CC1 | 7.9µM | ? | - | 7.1µM | ?
Nc1c(C(=O)Nc2ccccc2)sc2nc(-c3ccco3)ccc12 | 11µM | - | - | - | -
O=S(=O)(Nc1nccs1)c1ccc(F)cc1 | . | - | - | - | -
O=C1CCCC2=C1C(c1ccc(O)c(O)c1)c1c(ccc3ncccc13)N2 (configuration not stated) | 3.5µM | -[11.4 µM] | 45µM | ? | ?
COc1ccc(C(NC(=O)C2CCN(CCOc3ccc(Cl)cc3Cl)CC2)c2ccccc2C)cn1 (configuration not stated) | . | . | . | - | .
CCOC(=O)C1C2C=CC3(CN(Cc4ccccc4)C(=O)C13)O2 (configuration not stated) | - | - | - | - | -
COC(=O)c1ccc(C(=O)Nc2nnc(-c3cccnc3)o2)cc1 | - | . | - | . | .
Cc1csc(C(=O)O)c1NC(=O)c1cccc([N+](=O)[O-])c1 | - | - | ? | - | -
O=C(c1ccoc1)N1CCC2(CC1)Oc1ccc(Cl)cc1C(=O)C21CC(c2ccccc2)=NO1 (configuration not stated) | -[12.7 µM] | - | - | - | -
O=C(NC[C@@H]1CCCO1)c1cccc2c1C(=O)c1ccc(Cl)cc1S2(=O)=O | -[0.501 µM] | - | - | - | -
COc1ccc(-n2c(O)c(/C=N/NS(=O)(=O)c3ccc(C)cc3)c3ccccc3c2=O)cc1OC | 11µM | ? | ? | - | -
COc1cccc(CN(C)C(=O)c2ccc(N3CCCC3)c([N+](=O)[O-])c2)c1 | 50µM | 45µM | ? | - | -
Clc1ccccc1-c1nc2ccccc2c2nncn12 | - | - | - | - | -
CN1C=CC=C/C1=C1\SC(=S)N(C2CCCCC2)C1=O | 16µM | 40µM | 40µM | - | -
Cc1cc(/C=C2/C(=O)NN(c3ccccc3)C2=O)c(C)n1-c1cccc(O)c1 | 22µM | - | ? | - | -
COc1ccc(N=Nc2ccc(CO)cc2)cc1 | . | ? | . | - | -
COc1ccc(NS(=O)(=O)c2ccc(NC(=O)C3CC3)cc2)cc1 | - | - | - | - | -
Cc1ccc(C)c(S(=O)(=O)N2CCN(C(=O)CSC(=S)N3CCCC3)CC2)c1 | 50µM | - | - | - | -
Cc1ccc(/C=C/C(=O)O)cc1S(=O)(=O)NCCO | - | - | - | - | -
CCOc1ccc(-c2nc(-c3ccccc3C)no2)cc1 | -[12.7 µM] | . | - | . | .
Cc1ccsc1/C=N/n1c(-c2ccccn2)n[nH]c1=S | 2.2µM | 3.2µM | 8.9µM | ? | -
CC(=O)c1cccc(NC(=O)CN2C(=S)NC(C)(C)CC2C)c1 (configuration not stated) | 32µM | - | - | - | -
O=S(=O)(c1ccccc1)N1CCC2(CC1)CO2 | ? | - | - | - | -
